# Calls of active or inactive are those of the source. The calls were made as follows: active = hit-call score of the fitted dose curve at least 0.9, where 1 is the maximum; inactive = score below 0.9.
# Target: human Serotonin Receptor 5-HT6 Agonism, HTR6 (gene 3362) (UniProt P50406)
# Assay: ERF_FR_GPCR_hHTR6: Eurofins (ERF) G Protein-Coupled Receptor (GPCR) Radioligand Binding LeadHunter Assay for human Serotonin Receptor 5-HT6 Agonism
# Procedure: ERF_FR_GPCR_hHTR6 is a biochemical, single-readout assay that uses extracted gene-proteins in a cell-free assay. Measurements were taken 2 hour after chemical dosing in a 96-well plate. See 5-HT6 Human Serotonin GPCR Binding (Agonist Radioligand) Assay, Cerep.ERF_FR_GPCR_hHTR6 is an assay component calculated from the ERF_FR_GPCR_hHTR6 assay. It is designed to measure radioligand binding using a type of binding reporter as detected by scintillation counting with radiometry technology.Data from the assay component ERF_FR_GPCR_hHTR6 was analyzed at the assay endpoint, ERF_FR_GPCR_hHTR6, in the positive analysis fitting direction relative to DMSO as the negative control and baseline of activity. Using a type of binding reporter, gain-of-signal activity can be used to understand changes in binding as they relate to gene HTR6. To generalize the intended target to other relatable targets, this assay endpoint is annotated to the gpcr intended target family, where the subfamily is serotonin.
# Human cells are incubated for 120 minutes at 37 C with [3H]LSD ligand (2 nM) and serotonin as control inhibitor. Test Sample Requirements: Minimum for 1) Screen: 60 ul of 10 mM stock -OR- 1 mg (pre-weighed) for 10 uM final testing. 2) Dose Response: 90 ul of 10 mM stock -OR- 1 mg (pre-weighed) for a top concentration at 10 uM.
# human Serotonin Receptor 5-HT6 Agonism, HTR6 (gene 3362), sequence (P50406 whole entry, looked up): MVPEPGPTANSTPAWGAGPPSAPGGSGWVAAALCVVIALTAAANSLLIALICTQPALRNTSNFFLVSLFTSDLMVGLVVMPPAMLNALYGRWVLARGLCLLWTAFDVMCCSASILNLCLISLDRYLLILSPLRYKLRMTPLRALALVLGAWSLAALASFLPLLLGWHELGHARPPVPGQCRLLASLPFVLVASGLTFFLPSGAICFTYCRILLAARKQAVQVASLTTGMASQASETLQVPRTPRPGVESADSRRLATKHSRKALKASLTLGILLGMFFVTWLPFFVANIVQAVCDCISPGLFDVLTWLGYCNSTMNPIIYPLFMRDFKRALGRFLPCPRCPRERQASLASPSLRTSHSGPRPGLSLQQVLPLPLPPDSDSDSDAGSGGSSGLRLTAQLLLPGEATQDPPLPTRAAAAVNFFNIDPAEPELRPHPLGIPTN
row,Compound,AC50
1,O=C(/C=C/c1ccc(O)cc1)CC(=O)/C=C/c1ccc(O)cc1,2.7 µM (active)
